The subject of the experiment is VDR:RXRa (NR concentration 270 nM, RXRa partner concentration 90 nM). Put plainly: PBM binding z-score (relative to random genomic background probes); higher = stronger binding; sequences stand for … in GC…GCGATTGACAGCGTAGAATGAAGG
The method, then: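 Protein-binding microarray (Agilent 4x180K custom design, double-stranded 60-nt probes: 5' GC cap, 34-nt variable region, 24-nt constant primer region; full probe sequence given). Purified or IVT nuclear receptor:RXRα heterodimers (3:1 NR:RXRα, mostly 270:90 nM) or homodimers were incubated for 1 h in PBS with 2% milk and no ligand, then detected with Alexa488 antibodies. Fluorescence from o1-orientation probes (~5 replicates averaged) was converted to z-scores against 500 random hg19 background probes. Variable regions are seed direct-repeat (DR0–DR5) sites, all their single-nucleotide variants and half-site ablations.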
Take TAGCCTAGGTCATTGGGCCAGTAAAGTACGCATC: the PBM binding z-score amounted to 2.08.

TCGAGTAGGGTAGTCGGGGCATTCAGCCAACATA had a PBM binding z-score of 0.167.

CGACCAAGGTCAAGGTCAGTGAAAGAGACTCGAA: the PBM binding z-score came to 4.82. In turn, TCTTGTGGATCAACAGGAGGTTAAGAAAGATCGA yielded a PBM binding z-score of 0.329. As for CAGCCTAGGGCAGGGCCAGTATAGGAGGAACGTT, the figure is -0.885; as for GCCGACAGGTGAAACGCAGGTAACTCAGGGTGGC, -0.543. With CAGCCTAGGTCAGGGCCAGTGTAGGAGGAACGTT, the PBM binding z-score was 0.257. For ATCTCTAGGTAACAAGTTCACTGAAAGAGAGGAC the value was 3.26; for CCTCGGAGGACAACAGGAGGTCAGAGCGGCCAGA, 2.92; for TGAATGAGGTTATAAGACCAGGGAACGTTGCAAA, 0.916.

ACTAGCAGGCCAAGTTTGTGTCACTCAAACAAAG showed a PBM binding z-score of -0.313. As for TCAGACAGGCGAAGGTAACTCAGGTACGCAGTCG, the figure is 0.498; as for AGTCAAAGTTTACTAGGTAACGTAAGATTCAGCT, 0.363; as for TCTTGTAGATCAACAGGAGGTTACGAAAGATCGA, 0.945. Turning to ACTATTAGTTGACTTAGGGGAACCGATACGACGC, the PBM binding z-score worked out at 0.378. The sequence TAGCCTAGGTCATGCGGGCCAGTGTAGTGTCGGC had a PBM binding z-score of 2.74. As for GTACCAAGGTGAATAGGTCGTAGATGAGTAGGCG, the figure is 0.667; as for TCTCGGAGGACGCGAAAGGTCAGAGCTCGACATC, 2.8; as for GCTATTAGATGAAAGGGCAACCGAATGATTCTCG, 0.125. Sequence ATCTCTAGGTAACGATAGTTCAGTGAATGCAAAT showed a PBM binding z-score of 0.643.

For the sequence ACTAGCAGCCCAAGTTTGGGTCACTCAAACAAAG, the PBM binding z-score amounted to 0.327.

Sequence ACAGACAGGTGATGAAGGTAACACAGGCTATCAT showed a PBM binding z-score of 0.561. The sequence CAAACTAGGTCAAAGGTCACAGTCGAGCCAACCA registered a PBM binding z-score of 6.63. Regarding TAGCCTAGGTCATGGGCCATTATACCACGCGAAC, the PBM binding z-score amounted to 2.27. For ACTAGCAGGCCTAGGGTCACTCAAGATTAGTCCG the value was 2.03; for TCGAGTAGGTTAGGGGCAATCAGAATGGCGTCGA, 0.363. For TAGCCTAGGTCACTCAGGGGCCAGTATAGAAAGC the value was 2.42; for TCTTCTAGATCAAGCAGGTTAAGAAAGCCTGAGT, 0.623; for ACTATTAGTTGACTTAGGGCCACCGATACGACGC, 0.067. As for CCTACTGGGCCACGAAAGGTCGTTGATTCAGTGA, the PBM binding z-score worked out at 1.74. In turn, GCAGACAGGTGAAACGCAGTTAACTCAGGGTGGC showed a PBM binding z-score of -0.561. As for ATATGTAGGTTCAGGGTCATTCAGGTTGGTTCGC, the figure is 6.03; as for TCCAGTAGGTTACCAATGGGGCATTCAGCTTTCT, 0.0983. In turn, TCATATAGGTAATACAGGTGAAAGTCGGCATCTA returned a PBM binding z-score of 1.31. In turn, ATATGTAGGTTAGTTGGGGTCATTCAGACTAGGC registered a PBM binding z-score of 6.27. As to TCATATAGGTAACTGCTAGGTGAAAGTCCGATCT, the PBM binding z-score came to 0.632. For CGTCCAAGGTCAGTGCTAGGTCAGTGAAAGCATT the value was 3.71; for AGTCAAAGTTCAACTAGGTAACGTAAGATATGCT, 4.61. Sequence GGAACGAGGGCAAAGTTGACAGCATCTGTCGACG came in with a PBM binding z-score of 1.6. As for CCTTACGGGTCACTCCAGGTTAAAGCATCGGAGT, the figure is 4.34.

The values are drawn from the supplement of paper PMC6555819.
